Laboratory results taken from ChEMBL document CHEMBL1961873, “Compounds: GSK PKIS; Assays: Nanosyn kinase panel” (2012).

Experiments:
[1] = target: Fibroblast growth factor receptor 4 (Homo sapiens) (UniProt P22455); details: at 1 µM;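 note: reported figure is the averaged percent inhibition of FGFR4, from the GSK PKIS kinase screening panel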
[2] = target: Tyrosine-protein kinase Fgr (Homo sapiens) (UniProt P09769); details: at 0.1 µM
[3] = target: Tyrosine-protein kinase Fgr (Homo sapiens) (UniProt P09769); details: at 1 µM
[4] = target: Vascular endothelial growth factor receptor 1 (Homo sapiens) (UniProt P17948); details: at 0.1 µM
[5] = target: Vascular endothelial growth factor receptor 1 (Homo sapiens) (UniProt P17948); details: at 1 µM
[6] = target: Receptor-type tyrosine-protein kinase FLT3 (Homo sapiens) (UniProt P36888); details: at 0.1 µM
[7] = target: Receptor-type tyrosine-protein kinase FLT3 (Homo sapiens) (UniProt P36888); details: at 1 µM
[8] = system: T1, Receptor-type tyrosine-protein kinase FLT3 (Homo sapiens), P36888 [D835Y]; details: at 0.1 µM
T1 sequence (whole entry): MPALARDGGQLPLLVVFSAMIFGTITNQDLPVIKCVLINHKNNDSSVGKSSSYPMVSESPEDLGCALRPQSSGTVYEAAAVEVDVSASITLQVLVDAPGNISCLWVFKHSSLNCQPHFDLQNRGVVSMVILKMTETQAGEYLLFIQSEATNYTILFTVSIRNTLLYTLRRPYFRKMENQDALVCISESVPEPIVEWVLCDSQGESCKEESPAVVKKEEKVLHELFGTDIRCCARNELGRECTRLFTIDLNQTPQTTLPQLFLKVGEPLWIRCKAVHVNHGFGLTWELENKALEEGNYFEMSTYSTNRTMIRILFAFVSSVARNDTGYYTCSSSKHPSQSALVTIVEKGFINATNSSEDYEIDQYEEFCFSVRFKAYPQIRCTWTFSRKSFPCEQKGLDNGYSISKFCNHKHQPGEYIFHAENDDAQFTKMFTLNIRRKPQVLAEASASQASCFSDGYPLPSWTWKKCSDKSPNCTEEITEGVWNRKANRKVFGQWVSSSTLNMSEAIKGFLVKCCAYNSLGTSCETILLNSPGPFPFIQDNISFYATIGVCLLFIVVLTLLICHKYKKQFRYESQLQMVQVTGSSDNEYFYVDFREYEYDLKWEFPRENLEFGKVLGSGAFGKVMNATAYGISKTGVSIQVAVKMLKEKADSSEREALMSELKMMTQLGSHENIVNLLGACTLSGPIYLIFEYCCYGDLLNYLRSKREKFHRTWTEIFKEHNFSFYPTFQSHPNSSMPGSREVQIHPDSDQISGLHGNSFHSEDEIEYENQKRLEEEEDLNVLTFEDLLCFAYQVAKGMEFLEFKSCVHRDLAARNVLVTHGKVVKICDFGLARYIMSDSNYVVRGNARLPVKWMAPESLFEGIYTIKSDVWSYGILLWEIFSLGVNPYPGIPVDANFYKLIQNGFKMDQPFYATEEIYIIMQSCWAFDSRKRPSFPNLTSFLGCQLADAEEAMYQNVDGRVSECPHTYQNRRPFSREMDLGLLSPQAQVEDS

[9] = target: Non-receptor tyrosine-protein kinase TYK2 (Homo sapiens) (UniProt P29597); details: at 1 µM;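 note: values are mean percent inhibition of TYK2 kinase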
Sequence of Non-receptor tyrosine-protein kinase TYK2 (Homo sapiens) (P29597 whole entry): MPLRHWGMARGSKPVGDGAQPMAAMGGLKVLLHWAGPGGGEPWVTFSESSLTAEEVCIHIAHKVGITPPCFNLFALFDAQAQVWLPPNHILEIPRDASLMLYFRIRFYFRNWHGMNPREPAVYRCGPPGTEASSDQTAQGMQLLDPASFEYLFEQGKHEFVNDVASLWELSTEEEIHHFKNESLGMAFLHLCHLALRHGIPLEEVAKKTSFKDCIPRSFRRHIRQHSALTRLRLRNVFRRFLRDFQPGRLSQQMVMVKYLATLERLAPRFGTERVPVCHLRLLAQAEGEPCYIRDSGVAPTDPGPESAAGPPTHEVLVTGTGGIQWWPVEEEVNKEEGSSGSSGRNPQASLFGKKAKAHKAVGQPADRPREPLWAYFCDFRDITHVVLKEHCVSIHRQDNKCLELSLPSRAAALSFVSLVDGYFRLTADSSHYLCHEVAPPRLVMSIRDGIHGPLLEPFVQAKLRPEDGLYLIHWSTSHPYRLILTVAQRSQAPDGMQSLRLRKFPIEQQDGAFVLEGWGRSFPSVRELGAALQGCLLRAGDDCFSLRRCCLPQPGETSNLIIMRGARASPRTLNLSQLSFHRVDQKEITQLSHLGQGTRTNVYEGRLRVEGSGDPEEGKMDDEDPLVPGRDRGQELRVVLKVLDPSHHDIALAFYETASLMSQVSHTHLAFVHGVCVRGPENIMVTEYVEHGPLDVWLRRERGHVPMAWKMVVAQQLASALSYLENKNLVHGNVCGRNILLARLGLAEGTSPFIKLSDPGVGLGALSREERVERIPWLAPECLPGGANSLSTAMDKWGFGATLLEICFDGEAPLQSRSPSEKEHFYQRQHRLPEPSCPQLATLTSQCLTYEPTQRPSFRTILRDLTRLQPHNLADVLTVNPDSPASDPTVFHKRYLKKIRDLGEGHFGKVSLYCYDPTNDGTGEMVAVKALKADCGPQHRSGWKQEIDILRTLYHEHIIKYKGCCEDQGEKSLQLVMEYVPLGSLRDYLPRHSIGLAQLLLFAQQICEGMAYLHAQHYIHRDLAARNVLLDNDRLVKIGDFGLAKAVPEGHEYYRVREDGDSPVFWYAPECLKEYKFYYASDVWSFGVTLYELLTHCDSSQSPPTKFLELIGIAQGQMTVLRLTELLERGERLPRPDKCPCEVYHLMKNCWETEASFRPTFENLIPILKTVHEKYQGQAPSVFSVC

[10] = target: T2, Tyrosine-protein kinase receptor TYRO3 (Homo sapiens) (UniProt Q06418); details: at 0.1 µM
T2 sequence (whole entry): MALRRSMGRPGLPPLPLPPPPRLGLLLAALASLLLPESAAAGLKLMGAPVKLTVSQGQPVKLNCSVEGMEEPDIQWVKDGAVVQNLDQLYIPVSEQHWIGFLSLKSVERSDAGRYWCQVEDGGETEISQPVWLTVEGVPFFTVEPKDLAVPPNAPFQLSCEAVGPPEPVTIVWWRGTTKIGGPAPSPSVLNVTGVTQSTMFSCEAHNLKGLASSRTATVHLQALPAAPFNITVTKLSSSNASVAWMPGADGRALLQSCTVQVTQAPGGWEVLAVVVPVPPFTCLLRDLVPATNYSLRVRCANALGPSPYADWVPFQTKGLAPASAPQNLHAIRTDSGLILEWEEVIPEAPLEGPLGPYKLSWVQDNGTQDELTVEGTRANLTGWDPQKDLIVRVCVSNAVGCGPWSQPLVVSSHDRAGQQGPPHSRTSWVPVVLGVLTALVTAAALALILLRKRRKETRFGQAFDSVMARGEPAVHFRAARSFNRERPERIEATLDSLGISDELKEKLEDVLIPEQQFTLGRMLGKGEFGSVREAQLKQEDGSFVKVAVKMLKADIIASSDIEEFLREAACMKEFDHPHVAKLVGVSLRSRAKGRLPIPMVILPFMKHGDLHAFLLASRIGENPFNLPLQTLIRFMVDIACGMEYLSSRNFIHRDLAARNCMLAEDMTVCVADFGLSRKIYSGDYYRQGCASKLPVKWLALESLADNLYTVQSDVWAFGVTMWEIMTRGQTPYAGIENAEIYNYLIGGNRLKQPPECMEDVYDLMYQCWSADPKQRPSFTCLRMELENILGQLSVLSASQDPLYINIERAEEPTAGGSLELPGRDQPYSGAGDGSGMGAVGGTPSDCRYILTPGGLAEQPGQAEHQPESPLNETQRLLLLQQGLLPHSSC

[11] = target: T2, Tyrosine-protein kinase receptor TYRO3 (Homo sapiens); details: at 1 µM
[12] = target: Tyrosine-protein kinase Yes (Homo sapiens) (UniProt P07947); details: at 0.1 µM
Sequence of Tyrosine-protein kinase Yes (Homo sapiens) (P07947 2-543 limits assumed): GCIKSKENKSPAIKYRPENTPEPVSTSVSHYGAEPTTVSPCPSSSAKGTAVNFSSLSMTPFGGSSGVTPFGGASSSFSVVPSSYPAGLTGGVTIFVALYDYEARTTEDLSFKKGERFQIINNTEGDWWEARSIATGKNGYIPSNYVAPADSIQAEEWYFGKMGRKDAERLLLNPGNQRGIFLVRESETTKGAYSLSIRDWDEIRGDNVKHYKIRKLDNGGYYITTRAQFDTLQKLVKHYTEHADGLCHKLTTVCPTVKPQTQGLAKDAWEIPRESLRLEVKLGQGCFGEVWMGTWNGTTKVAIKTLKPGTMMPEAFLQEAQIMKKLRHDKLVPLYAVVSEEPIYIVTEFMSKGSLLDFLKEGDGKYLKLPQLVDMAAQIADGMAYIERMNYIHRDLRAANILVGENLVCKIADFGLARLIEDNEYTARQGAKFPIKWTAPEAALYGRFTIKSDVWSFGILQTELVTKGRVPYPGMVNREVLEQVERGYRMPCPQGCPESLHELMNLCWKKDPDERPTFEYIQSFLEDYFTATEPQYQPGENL

[13] = target: Tyrosine-protein kinase Yes (Homo sapiens) (UniProt P07947); details: at 1 µM
[14] = target: T3, Tyrosine-protein kinase ZAP-70 (Homo sapiens) (UniProt P43403); details: at 0.1 µM
T3 sequence (whole entry): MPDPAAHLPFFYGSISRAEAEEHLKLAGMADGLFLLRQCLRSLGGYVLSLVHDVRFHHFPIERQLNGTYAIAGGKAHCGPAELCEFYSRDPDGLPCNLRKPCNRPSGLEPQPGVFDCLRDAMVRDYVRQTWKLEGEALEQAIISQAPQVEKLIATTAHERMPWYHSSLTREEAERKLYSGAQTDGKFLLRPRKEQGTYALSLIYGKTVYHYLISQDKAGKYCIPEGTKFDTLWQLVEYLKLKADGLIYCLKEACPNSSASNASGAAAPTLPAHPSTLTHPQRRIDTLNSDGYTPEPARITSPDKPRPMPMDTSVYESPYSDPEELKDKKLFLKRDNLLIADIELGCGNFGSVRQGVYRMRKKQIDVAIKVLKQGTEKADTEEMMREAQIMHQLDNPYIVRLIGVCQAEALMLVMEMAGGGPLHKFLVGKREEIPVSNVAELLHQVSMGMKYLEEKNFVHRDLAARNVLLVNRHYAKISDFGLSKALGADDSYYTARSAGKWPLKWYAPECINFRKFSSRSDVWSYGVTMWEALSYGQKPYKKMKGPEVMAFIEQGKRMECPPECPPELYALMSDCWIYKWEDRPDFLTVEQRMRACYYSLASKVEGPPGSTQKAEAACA

[15] = target: T3, Tyrosine-protein kinase ZAP-70 (Homo sapiens); details: at 1 µM
[16] = target: Serine/threonine-protein kinase B-raf (Homo sapiens) (UniProt P15056); details: at 0.1 µM
Sequence of Serine/threonine-protein kinase B-raf (Homo sapiens) (P15056 whole entry): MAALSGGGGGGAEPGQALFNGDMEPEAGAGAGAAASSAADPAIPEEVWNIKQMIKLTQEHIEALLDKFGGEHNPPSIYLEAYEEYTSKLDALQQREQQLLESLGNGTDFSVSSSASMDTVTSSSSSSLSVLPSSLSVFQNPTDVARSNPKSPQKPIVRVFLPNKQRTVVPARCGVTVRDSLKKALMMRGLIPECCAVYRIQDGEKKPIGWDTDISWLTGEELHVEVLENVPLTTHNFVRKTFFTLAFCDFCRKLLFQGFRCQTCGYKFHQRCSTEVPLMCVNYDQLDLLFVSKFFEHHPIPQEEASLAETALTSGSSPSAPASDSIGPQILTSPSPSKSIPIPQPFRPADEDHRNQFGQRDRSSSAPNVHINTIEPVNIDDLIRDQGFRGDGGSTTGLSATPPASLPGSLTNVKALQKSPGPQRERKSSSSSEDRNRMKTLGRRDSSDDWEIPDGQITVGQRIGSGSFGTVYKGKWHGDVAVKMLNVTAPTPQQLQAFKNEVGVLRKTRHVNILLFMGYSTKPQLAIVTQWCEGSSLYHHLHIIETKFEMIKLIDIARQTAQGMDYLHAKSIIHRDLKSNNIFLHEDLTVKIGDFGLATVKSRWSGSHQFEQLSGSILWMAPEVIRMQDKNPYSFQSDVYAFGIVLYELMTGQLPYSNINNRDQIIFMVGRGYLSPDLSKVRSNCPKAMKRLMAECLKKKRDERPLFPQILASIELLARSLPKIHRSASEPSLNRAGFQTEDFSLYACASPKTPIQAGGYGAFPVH

[17] = target: Serine/threonine-protein kinase B-raf (Homo sapiens) (UniProt P15056); details: at 1 µM
[18] = system: Serine/threonine-protein kinase B-raf (Homo sapiens), P15056 [V600E]; details: at 0.1 µM
Sequence of Serine/threonine-protein kinase B-raf (Homo sapiens), P15056 [V600E] (P15056 whole entry V600E): as the sequence (P15056 whole entry) above, with V600E counted along it

[19] = system: Serine/threonine-protein kinase B-raf (Homo sapiens), P15056 [V600E]; details: at 1 µM
[20] = target: RAF proto-oncogene serine/threonine-protein kinase (Homo sapiens) (UniProt P04049); details: at 0.1 µM;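 note: values are mean CRAF kinase inhibition from profiling of the GSK Published Kinase Inhibitor Set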
Sequence of RAF proto-oncogene serine/threonine-protein kinase (Homo sapiens) (P04049 whole entry): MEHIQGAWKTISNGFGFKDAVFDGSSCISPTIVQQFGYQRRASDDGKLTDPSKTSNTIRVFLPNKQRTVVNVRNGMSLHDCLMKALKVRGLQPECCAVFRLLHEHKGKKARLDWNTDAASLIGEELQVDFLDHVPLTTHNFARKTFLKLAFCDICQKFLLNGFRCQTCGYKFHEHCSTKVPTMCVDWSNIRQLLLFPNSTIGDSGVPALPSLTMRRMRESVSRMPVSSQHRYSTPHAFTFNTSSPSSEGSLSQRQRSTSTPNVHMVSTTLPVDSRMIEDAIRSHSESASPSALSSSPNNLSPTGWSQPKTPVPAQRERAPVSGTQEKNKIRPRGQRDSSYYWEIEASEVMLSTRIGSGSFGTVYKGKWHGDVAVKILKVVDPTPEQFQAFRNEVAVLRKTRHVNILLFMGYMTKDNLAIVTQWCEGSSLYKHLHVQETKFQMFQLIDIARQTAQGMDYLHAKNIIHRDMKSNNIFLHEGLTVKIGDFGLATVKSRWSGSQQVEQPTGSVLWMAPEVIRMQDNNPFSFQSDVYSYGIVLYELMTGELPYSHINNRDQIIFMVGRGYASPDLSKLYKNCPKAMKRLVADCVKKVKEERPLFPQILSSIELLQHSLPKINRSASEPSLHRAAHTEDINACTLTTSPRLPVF

Sequence of Fibroblast growth factor receptor 4 (Homo sapiens) (P22455 22-802 limits assumed): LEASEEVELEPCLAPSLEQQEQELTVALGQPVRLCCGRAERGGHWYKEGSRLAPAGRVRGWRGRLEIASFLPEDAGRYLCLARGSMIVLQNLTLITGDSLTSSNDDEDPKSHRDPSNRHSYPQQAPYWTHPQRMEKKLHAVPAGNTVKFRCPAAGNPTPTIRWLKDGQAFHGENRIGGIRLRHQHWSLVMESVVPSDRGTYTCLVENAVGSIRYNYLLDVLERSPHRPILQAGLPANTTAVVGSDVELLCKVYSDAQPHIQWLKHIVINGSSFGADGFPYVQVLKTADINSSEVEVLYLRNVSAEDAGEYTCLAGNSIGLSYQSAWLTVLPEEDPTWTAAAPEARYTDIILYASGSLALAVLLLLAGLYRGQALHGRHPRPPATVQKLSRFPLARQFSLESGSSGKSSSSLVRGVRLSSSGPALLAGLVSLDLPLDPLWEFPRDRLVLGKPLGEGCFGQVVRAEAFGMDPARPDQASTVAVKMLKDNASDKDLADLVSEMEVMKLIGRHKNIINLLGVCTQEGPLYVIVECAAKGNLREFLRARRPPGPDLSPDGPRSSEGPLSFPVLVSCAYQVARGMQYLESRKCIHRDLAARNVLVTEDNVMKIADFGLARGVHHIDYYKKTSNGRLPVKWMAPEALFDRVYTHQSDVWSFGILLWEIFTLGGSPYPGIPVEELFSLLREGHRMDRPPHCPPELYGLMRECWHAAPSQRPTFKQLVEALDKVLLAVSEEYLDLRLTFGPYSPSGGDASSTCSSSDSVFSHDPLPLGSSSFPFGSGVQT
Sequence of Tyrosine-protein kinase Fgr (Homo sapiens) (P09769 2-529 limits assumed): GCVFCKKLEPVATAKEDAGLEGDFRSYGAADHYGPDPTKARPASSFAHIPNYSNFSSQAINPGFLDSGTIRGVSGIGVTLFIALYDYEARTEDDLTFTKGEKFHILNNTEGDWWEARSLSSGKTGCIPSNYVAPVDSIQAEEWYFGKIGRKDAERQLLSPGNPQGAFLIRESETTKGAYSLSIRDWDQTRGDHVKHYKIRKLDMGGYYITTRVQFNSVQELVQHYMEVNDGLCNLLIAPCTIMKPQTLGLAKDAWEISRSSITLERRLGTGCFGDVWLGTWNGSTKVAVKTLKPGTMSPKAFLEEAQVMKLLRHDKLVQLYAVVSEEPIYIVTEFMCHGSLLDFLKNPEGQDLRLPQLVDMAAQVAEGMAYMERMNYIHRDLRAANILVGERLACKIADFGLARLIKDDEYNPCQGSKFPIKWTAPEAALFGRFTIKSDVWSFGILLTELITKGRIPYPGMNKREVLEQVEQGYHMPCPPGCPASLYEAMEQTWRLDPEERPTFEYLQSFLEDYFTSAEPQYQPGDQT

`COc1cc(/C=N/Nc2ncnc3[nH]ncc23)ccc1O` showed an inhibition [1] of 2.77%, an inhibition [2] of 12.4% and an inhibition [3] of 52.6%. It also gave an inhibition [4] of 2.92%, an inhibition [5] of 10.6% and an inhibition [6] of 3.29%. The inhibition [7] was 17.4%, the inhibition [8] was 3.54% and the inhibition [9] was 4.1%. For the same compound, the inhibition [10] was 4.61%, the inhibition [11] was 26.6% and the inhibition [12] was 16.4%. The inhibition [13] was 58%, the inhibition [14] was 0.75% and the inhibition [15] was 7.51%. The inhibition [16] was 5.39%, the inhibition [17] was 8.88% and the inhibition [18] was 4.62%. For the same compound, the inhibition [19] was 8.2% and the inhibition [20] was 4.83%.
With `CN(C)CCOc1ccc(-c2nc(-c3ccncc3)c(-c3ccc4c(c3)CC/C4=N\O)[nH]2)cc1` the inhibition [1] was 0.44%, the inhibition [2] was 2.2% and the inhibition [3] was 5.88%. The inhibition [4] was 2.37%, the inhibition [5] was 2.95% and the inhibition [6] was 2.67%. For the same compound, the inhibition [7] was 2.62%, the inhibition [8] was 1.65% and the inhibition [9] was -5.49%. For the same compound, the inhibition [10] was 3.44%, the inhibition [11] was 5.27% and the inhibition [12] was 3.06%. For the same compound, the inhibition [13] was 16.4%, the inhibition [14] was -1.98% and the inhibition [16] was 63.5%. It also gave an inhibition [17] of 88.8%, an inhibition [18] of 72.2% and an inhibition [19] of 90.1%. It also gave an inhibition [20] of 12.5%.
`Fc1cccc(COc2ccc(Nc3ncnc4sc(-c5ccco5)cc34)cc2Cl)c1` showed an inhibition [1] of -0.7%, an inhibition [2] of 3.8% and an inhibition [3] of 8.35%. It also gave an inhibition [4] of 2.39%, an inhibition [5] of 2.46% and an inhibition [7] of 4.08%. The inhibition [8] was -8.41%, the inhibition [9] was -1.9% and the inhibition [10] was 5.86%. It also gave an inhibition [11] of 1.85%, an inhibition [12] of 1.73% and an inhibition [13] of 4.21%. The inhibition [14] was 0.85%, the inhibition [15] was 2.41% and the inhibition [16] was 6.56%. It also gave an inhibition [17] of 5.32%, an inhibition [18] of 4.59% and an inhibition [19] of 3.4%. It also gave an inhibition [20] of -0.33%.
For `N#Cc1c(NC(=O)CN2CCOCC2)sc2c1CCCC2`, the inhibition [1] was 2.81%, the inhibition [2] was 2.52% and the inhibition [3] was 4.31%. It also gave an inhibition [4] of 0.23%, an inhibition [5] of 4.24% and an inhibition [6] of 1.8%. It also gave an inhibition [7] of 4.78%, an inhibition [8] of 0.3% and an inhibition [9] of -0.83%. It also gave an inhibition [10] of 2.15%, an inhibition [11] of 3.91% and an inhibition [12] of 3.9%. For the same compound, the inhibition [13] was 3.95%, the inhibition [14] was 1.13% and the inhibition [15] was -1.02%. For the same compound, the inhibition [16] was 5.62%, the inhibition [17] was 6.96% and the inhibition [18] was 5.95%. The inhibition [19] was 4.84% and the inhibition [20] was 4.41%.
Compound `Cc1ccc2c(-c3ccnc(Nc4ccccc4)n3)c(-c3ccc(F)cc3)nn2n1` has an inhibition [1] of 1.8%, an inhibition [2] of 40.7% and an inhibition [3] of 78.4%. The inhibition [4] was 2.49%, the inhibition [5] was 22.1% and the inhibition [6] was 2.15%. The inhibition [7] was 4.21%, the inhibition [8] was 3.24% and the inhibition [9] was -1.64%. The inhibition [10] was 3.56%, the inhibition [11] was 25.6% and the inhibition [12] was 58.4%. It also gave an inhibition [13] of 92.1%, an inhibition [14] of 2.85% and an inhibition [15] of 2.04%. The inhibition [16] was 6.37%, the inhibition [17] was 15.5% and the inhibition [18] was 4.53%. For the same compound, the inhibition [19] was 13% and the inhibition [20] was -2.73%.
`CNC(=O)c1cc(-c2ccc(F)cc2)cc(-c2ccc(S(=O)(=O)N3CCCC3)cc2)c1N` gave an inhibition [1] of 0.22%, an inhibition [2] of 0.33% and an inhibition [3] of 2.93%. The inhibition [4] was 2.17%, the inhibition [5] was -0.47% and the inhibition [6] was 3.03%. For the same compound, the inhibition [7] was 1.85%, the inhibition [8] was -1.38% and the inhibition [9] was -1.28%. For the same compound, the inhibition [10] was 1.59%, the inhibition [11] was 1.73% and the inhibition [12] was 2.18%. It also gave an inhibition [13] of 3.44%, an inhibition [14] of -0.4% and an inhibition [15] of -0.59%. For the same compound, the inhibition [16] was 3.72%, the inhibition [17] was 3.4% and the inhibition [18] was 3.04%. For the same compound, the inhibition [19] was 3.6% and the inhibition [20] was 0.46%.
Compound `CC(C)COC(=O)c1ccc2c(c1)/C(=C/Nc1ccc(S(N)(=O)=O)cc1)C(=O)N2` has an inhibition [1] of 2.26%, an inhibition [2] of 4.59% and an inhibition [3] of 32%. The inhibition [4] was 4.68%, the inhibition [5] was 39.4% and the inhibition [7] was 56%. For the same compound, the inhibition [8] was 58.7%, the inhibition [9] was 4.42% and the inhibition [10] was 0.69%. The inhibition [11] was 17%, the inhibition [12] was 0.49% and the inhibition [13] was 22.1%. For the same compound, the inhibition [14] was -2.35%, the inhibition [15] was 1.21% and the inhibition [16] was 2.66%. The inhibition [17] was 32.8%, the inhibition [18] was 1.68% and the inhibition [19] was 34%. It also gave an inhibition [20] of -3.89%.
